Measurements reported in published antibiotic growth screens (doi:10.1016/j.cell.2020.01.021).
In all, about 2,300 compounds were measured (“relative growth”: median about 1, lowest 2% from about 0.046 on). The list is a sample of the results.

These compounds were tested on E. coli BW25113 (assay: relative growth (fraction of control); higher = less inhibition). Conditions: 50 µM.

| SMILES | relative growth |
| --- | --- |
| CC12CCC3C(=CCc4cc(O)ccc43)C1CCC2=O (stereo unspecified) | 0.988 |
| CCC1OC(=O)C(C)C(OC2CC(C)(OC)C(O)C(C)O2)C(C)C(OC2OC(C)CC(N(C)C)C2O)C(C)(O)CC(C)C(=O)C(C)C(O)C1(C)O.CCCCCCCCCCCCCCCCCC(=O)O (stereo unspecified) | 0.665 |
| NCCCC(N)C(=O)O.NCCCC(N)C(=O)O.O=C(O)CCC(=O)C(=O)O | 1.09 |
| C=CC1CN2CCC1CC2C(O)c1ccnc2ccc(OC)cc12 (stereo unspecified) | 1.02 |
| Cc1ccsc1C=CC1=NCCCN1C.O=C(O)CC(O)(CC(=O)O)C(=O)O | 0.986 |
| CN(C)C1C(O)=C(C(N)=O)C(=O)C2(O)C(O)=C3C(=O)c4c(O)cccc4C(C)(O)C3CC12.Cl (stereo unspecified) | 0.0522 |
| CN1CCN(C2=Nc3ccccc3Oc3ccc(Cl)cc32)CC1.O=C(O)CCC(=O)O | 1.08 |
| C#CCCCCCCCCCCCC(O)CC(O)COC(C)=O.C=CCCCCCCCCCCCC(O)CC(O)COC(C)=O (stereo unspecified) | 1.03 |
| CCN(CC)CCOCCOC(=O)C1(c2ccccc2)CCCC1.O=C(O)CC(O)(CC(=O)O)C(=O)O | 1.08 |
| CN(C)CCC(c1ccc(Cl)cc1)c1ccccn1.O=C(O)C=CC(=O)O (stereo unspecified) | 0.967 |
| CCCCCCc1ccc(O)cc1O.Nc1c2ccccc2nc2ccccc12 | 0.591 |
| Cl.N[C@H](Cc1ccccc1)C(=O)O | 1 |
| O=C(O)C(O)C(O)C(=O)O.OCc1cccnc1 (stereo unspecified) | 1.06 |
| CNCC(O)C(O)C(O)C(O)CO.Cc1c(Nc2ncccc2C(=O)O)cccc1C(F)(F)F | 1.04 |
| CCCCCNC(=N)NN=Cc1c[nH]c2ccc(OC)cc12.O=C(O)C=CC(=O)O | 0.879 |
| CCN(CC)CCOCCOC(=O)C(CC)(CC)c1ccccc1.O=C(O)CC(O)(CC(=O)O)C(=O)O | 1.1 |

| SMILES | relative growth |
| --- | --- |
| CN1CCCN=C1C=Cc1cccs1.O=C(O)c1cc2ccccc2c(Cc2c(O)c(C(=O)O)cc3ccccc23)c1O | 1.13 |
| CCC1OC(=O)CC(O)C(C)C(OC2OC(C)C(OC3CC(C)(O)C(O)C(C)O3)C(N(C)C)C2O)C(CC=O)CC(C)C(=O)C=CC(C)=CC1COC1OC(C)C(O)C(OC)C1OC.O=C(O)C(O)C(O)C(=O)O (stereo unspecified) | 1.09 |
| CC(=O)OC1CC2(C)C(CC(O)C3C4(C)CCC(O)C(C)C4CCC32C)C1=C(CCC=C(C)C)C(=O)O (stereo unspecified) | 1.12 |
| NNC(=O)c1ccncc1.Nc1ccc(C(=O)O)c(O)c1 | 0.943 |
| O=C(O)CCC(=O)O.O=C(OC1CN2CCC1CC2)N1CCc2ccccc2C1c1ccccc1 (stereo unspecified) | 1.02 |
| CCC(=O)OC1C(OC2C(C)C(OC3CC(C)(OC)C(O)C(C)O3)C(C)C(=O)OC(CC)C(C)(O)C(O)C(C)C(=O)C(C)CC2(C)O)OC(C)CC1N(C)C.CCCCCCCCCCCCOS(=O)(=O)O (stereo unspecified) | 0.953 |
| Oc1ccc(Cl)c2cccnc12 | 0.421 |
| CN1CCc2nc(C(=O)NC3CC(C(=O)N(C)C)CCC3NC(=O)C(=O)Nc3ccc(Cl)cn3)sc2C1.Cc1ccc(S(=O)(=O)O)cc1.O (stereo unspecified) | 1.01 |
| CC(=O)c1ccc2c(c1)N(CCCN1CCN(CCO)CC1)c1ccccc1S2.O=C(O)C=CC(=O)O | 1.17 |
| CC(=O)OCC(=O)C1(O)C(C)CC2C3CCC4=CC(=O)C=CC4(C)C3(F)C(O)CC21C (stereo unspecified) | 0.913 |
| OCC(O)C(O)C(OC1OC(CO)C(O)C(O)C1O)C(O)CO (stereo unspecified) | 0.991 |
| CC1CC2C3CCC4=CC(=O)C=CC4(C)C3(F)C(O)CC2(C)C1(O)C(=O)COP(=O)([O-])[O-].[Na+].[Na+] (stereo unspecified) | 1.1 |
| CN1C(C)(C)CCCC1(C)C.O=C(O)C(O)C(O)C(=O)O | 0.993 |
| CN(C)CCN(Cc1ccccc1)c1ccccn1.O=C(O)CC(O)(CC(=O)O)C(=O)O | 0.763 |
| CCC(=C(c1ccccc1)c1ccc(OCCN(C)C)cc1)c1ccccc1.O=C(O)CC(O)(CC(=O)O)C(=O)O | 0.642 |
